# Laboratory results published in PubChem BioAssay (Tox21).
# Inconclusive results are not listed. Entries that show only a call come without a potency. The source made the active and inactive calls. Unless noted, the call rests on the fitted dose curve; in most records, active means well fitted curve in the direction sought with a large enough effect in the repeat runs; inconclusive means weak or mixed curves; inactive means no such curve, though single readings can be large; an effect the other way counts as inactive or inconclusive.
# Key:
# [1] = qHTS assay to identify small molecule agonists of the sonic hedgehog signaling (Shh) pathway (AID 1259368; calls by dose curve;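 further: NIH/3T3-derived 3T3Gli1-Luc cells carrying a stable Gli1-driven firefly luciferase reporter; series mostly up to about 92 µM; nearly all actives have a fitted effect of over 15% in size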)
# Summary of the method: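 Quantitative high-throughput format using a Gli1-driven firefly luciferase reporter line derived from NIH/3T3 cells. After a 24 hr compound treatment at 37 C and 5% CO2, luminescence reported Gli1 response element activity.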
# [2] = qHTS assay to identify small molecule antagonists of the sonic hedgehog signaling (Shh) pathway (AID 1259369; calls by dose curve; further: nearly all actives have a fitted effect of over 45% in size; further: potency means the concentration at half of the fitted maximal effect)
# Summary of the method: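 Stable Gli1-Luc reporter NIH/3T3 clone; quantitative HTS in stimulated mode with conditioned medium. Luminescence measured after 24hr compound treatment at 37 C.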
# [3] = molecular target: Estrogen receptor beta (Homo sapiens) (UniProt Q92731); test: qHTS assay to identify small molecule antagonists of the estrogen receptor beta (ER-beta) signaling pathway (AID 1259378; active means well fitted inhibition curve with a large enough effect in the signal ratio in the repeat runs, not every such curve was filed as active; the % refers to the signal ratio; further: potency means the concentration at half of the fitted maximal effect)
# Chain of Estrogen receptor beta (Homo sapiens) (Q92731 whole entry, looked up): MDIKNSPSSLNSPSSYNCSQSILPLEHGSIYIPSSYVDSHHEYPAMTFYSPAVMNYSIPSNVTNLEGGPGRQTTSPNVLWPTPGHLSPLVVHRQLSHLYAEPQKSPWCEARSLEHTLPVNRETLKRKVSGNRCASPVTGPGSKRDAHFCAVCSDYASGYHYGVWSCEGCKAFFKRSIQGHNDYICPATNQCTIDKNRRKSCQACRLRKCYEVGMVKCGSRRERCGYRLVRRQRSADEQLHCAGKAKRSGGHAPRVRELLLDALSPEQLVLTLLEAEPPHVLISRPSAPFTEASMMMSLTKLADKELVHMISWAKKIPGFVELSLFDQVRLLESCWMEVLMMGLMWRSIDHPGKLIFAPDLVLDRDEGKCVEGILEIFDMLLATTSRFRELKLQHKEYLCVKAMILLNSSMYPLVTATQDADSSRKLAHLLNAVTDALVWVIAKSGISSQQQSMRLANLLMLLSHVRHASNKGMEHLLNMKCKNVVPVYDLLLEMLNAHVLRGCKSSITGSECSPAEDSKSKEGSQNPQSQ
# Summary of the method: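 Antagonist mode: compounds added to beta-lactamase reporter HEK293T ER-beta-UAS cells stimulated with E2 (1nM final), 16 hr at 37C. LiveBLAzer B/G FRET substrate, 2 hours room temperature, fluorescence read-out.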
# [4] = qHTS assay to identify small molecule agonists of the androgen receptor (AR) signaling pathway in the presence of an antagonist - cell viability counter screen (AID 1259379); further: nearly all actives have a fitted effect of over 25% in size; further: potency means the concentration at half of the fitted maximal effect
# Summary of the method: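 Nilutamide-containing (3.0uM final) MDA-kb2 cultures, 3,000 cells/well, were treated with compounds across 15 concentrations. After 16 hr at 37C with no CO2, cell viability was determined by CellTiter-Fluor fluorescence in the luciferase assay wells.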
# [5] = qHTS assay to identify small molecule agonists of the estrogen receptor beta (ER-beta) signaling pathway - cell viability counter screen (AID 1259380); further: nearly all actives have a fitted effect of over 30% in size; further: potency means the concentration at half of the fitted maximal effect
# Summary of the method: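 Steps: plate ER-beta-UAS-bla HEK293T cells, rest 6 hr; add compounds in DMSO; incubate 16 hr at 37C, 5% CO2; add FRET substrate 2 hr; add CellTiter-Glo, wait 30 min at room temperature; read luminescence.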
# [6] = qHTS assay to identify small molecule antagonists of the estrogen receptor beta (ER-beta) signaling pathway - cell viability counter screen (AID 1259382);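 further: HEK293T cells carrying ER-beta-UAS-bla reporter stimulated with estradiol; series mostly up to about 92 µM; nearly all actives have a fitted effect of over 55% in size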
# Summary of the method: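 Viability is scored by CellTiter-Glo luminescence (30 min, room temperature) in ER-beta-UAS-bla HEK293T wells already read for reporter fluorescence. Compound exposure lasts 16 hr at 37C alongside 1nM 17-beta-estradiol in charcoal-stripped serum medium.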
# [7] = molecular target: Estrogen receptor (Homo sapiens) (UniProt P03372); test: qHTS assay to identify small molecule agonists of the estrogen receptor alpha (ER-alpha) signaling pathway in the presence of an antagonist (AID 1259383; calls by dose curve; further: top concentration of the series differs between compounds; nearly all actives have a fitted effect of over 15% in size)
# Chain of Estrogen receptor (Homo sapiens) (P03372 whole entry, looked up): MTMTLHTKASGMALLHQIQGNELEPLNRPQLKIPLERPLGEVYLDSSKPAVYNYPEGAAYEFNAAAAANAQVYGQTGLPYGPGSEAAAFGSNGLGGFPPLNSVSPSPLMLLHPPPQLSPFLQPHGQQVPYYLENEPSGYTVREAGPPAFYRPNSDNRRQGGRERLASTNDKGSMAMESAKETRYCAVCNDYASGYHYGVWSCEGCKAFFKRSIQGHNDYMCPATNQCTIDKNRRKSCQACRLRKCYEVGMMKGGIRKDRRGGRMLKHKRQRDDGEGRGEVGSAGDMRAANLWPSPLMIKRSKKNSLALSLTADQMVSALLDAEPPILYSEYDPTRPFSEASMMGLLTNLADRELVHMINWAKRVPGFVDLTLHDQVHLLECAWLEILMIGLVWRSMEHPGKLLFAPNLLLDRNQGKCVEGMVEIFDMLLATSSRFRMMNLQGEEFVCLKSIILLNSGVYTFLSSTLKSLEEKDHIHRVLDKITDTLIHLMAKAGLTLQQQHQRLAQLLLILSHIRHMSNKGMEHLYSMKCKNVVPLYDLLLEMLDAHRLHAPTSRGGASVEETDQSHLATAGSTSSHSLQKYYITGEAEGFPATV
# Summary of the method: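 Readout was ERE-driven luciferase luminescence in VM7Luc4E2 cells, which express full-length ER-alpha endogenously. Compounds were tested at 15 concentrations for 22hr alongside 10.0nM ICI-182,780 (final concentration).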
# [8] = qHTS assay to identify small molecule agonists or antagonists of the thyroid stimulating hormone receptor (TSHR) signaling pathway - wild type cell line counter screen (AID 1259384; calls by dose curve)
# Summary of the method: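 Counter screen in untransfected Hek293: compounds (15-point titration, triplicate) plus phosphodiesterase inhibitor Ro20-1724 added after 18 h plating; 30 min RT. Intracellular cAMP via competitive d2/cryptate immunoassay, 1 h incubation.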
# [9] = molecular target: Thyrotropin receptor (Homo sapiens) (UniProt P16473); test: qHTS assay to identify small molecule antagonists of the thyroid stimulating hormone receptor (TSHR) signaling pathway (AID 1259385; calls by dose curve; further: nearly all actives have a fitted effect of over 20% in size)
# Chain of Thyrotropin receptor (Homo sapiens) (P16473 whole entry, looked up): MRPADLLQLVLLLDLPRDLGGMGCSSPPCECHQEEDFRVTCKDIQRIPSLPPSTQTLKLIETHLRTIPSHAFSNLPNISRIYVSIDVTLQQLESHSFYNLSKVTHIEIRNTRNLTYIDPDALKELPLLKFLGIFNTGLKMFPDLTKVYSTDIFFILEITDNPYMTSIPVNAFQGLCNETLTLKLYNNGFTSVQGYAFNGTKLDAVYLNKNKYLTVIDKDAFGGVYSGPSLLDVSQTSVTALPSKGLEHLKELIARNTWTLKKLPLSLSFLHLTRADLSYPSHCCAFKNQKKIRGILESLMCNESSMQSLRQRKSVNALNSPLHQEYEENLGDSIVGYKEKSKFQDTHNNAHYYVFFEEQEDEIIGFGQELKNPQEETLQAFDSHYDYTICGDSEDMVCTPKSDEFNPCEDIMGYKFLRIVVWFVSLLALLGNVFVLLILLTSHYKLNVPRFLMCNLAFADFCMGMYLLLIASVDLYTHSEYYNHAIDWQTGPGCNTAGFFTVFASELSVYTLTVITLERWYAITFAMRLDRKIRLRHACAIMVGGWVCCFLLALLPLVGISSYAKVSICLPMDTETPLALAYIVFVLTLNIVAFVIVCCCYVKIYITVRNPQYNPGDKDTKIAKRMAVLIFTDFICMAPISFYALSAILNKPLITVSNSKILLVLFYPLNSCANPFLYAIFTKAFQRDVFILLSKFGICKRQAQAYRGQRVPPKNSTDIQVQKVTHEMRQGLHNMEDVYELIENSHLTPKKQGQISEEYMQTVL
# Summary of the method: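 Antagonist mode: compound-treated TSHR-expressing HEK293 cells were stimulated with 1.5 ng/mL TSH (final) in presence of Ro20-1724 for 30 min at RT. HTRF cAMP detection after 1 h; each compound tested at 15 concentrations, triplicate.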
# [10] = qHTS assay to identify small molecule agonists of the estrogen receptor alpha (ER-alpha) signaling pathway in the presence of an antagonist - cell viability counter screen (AID 1259386);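 further: cells exposed to compounds for 22 h at 37 °C before the viability read; nearly all actives have a fitted effect of over 30% in size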; further: potency means the concentration at half of the fitted maximal effect
# Summary of the method: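 In this counter screen, compound effects on VM7Luc4E2 viability were tested in the presence of the antagonist ICI-182,780 at 10.0nM final. Compounds were dosed at 15 concentrations, exposure lasted 22hr, and the CellTiter-Fluor signal was read.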
# [11] = molecular target: Progesterone receptor (Homo sapiens) (UniProt P06401); test: qHTS assay to identify small molecule antagonists of the progesterone receptor (PR) signaling pathway (AID 1346795; active means well fitted inhibition curve with a large enough effect in the signal ratio in the repeat runs, not every such curve was filed as active; the % refers to the signal ratio; further: potency means the concentration at half of the fitted maximal effect)
# Chain of Progesterone receptor (Homo sapiens) (P06401 whole entry, looked up): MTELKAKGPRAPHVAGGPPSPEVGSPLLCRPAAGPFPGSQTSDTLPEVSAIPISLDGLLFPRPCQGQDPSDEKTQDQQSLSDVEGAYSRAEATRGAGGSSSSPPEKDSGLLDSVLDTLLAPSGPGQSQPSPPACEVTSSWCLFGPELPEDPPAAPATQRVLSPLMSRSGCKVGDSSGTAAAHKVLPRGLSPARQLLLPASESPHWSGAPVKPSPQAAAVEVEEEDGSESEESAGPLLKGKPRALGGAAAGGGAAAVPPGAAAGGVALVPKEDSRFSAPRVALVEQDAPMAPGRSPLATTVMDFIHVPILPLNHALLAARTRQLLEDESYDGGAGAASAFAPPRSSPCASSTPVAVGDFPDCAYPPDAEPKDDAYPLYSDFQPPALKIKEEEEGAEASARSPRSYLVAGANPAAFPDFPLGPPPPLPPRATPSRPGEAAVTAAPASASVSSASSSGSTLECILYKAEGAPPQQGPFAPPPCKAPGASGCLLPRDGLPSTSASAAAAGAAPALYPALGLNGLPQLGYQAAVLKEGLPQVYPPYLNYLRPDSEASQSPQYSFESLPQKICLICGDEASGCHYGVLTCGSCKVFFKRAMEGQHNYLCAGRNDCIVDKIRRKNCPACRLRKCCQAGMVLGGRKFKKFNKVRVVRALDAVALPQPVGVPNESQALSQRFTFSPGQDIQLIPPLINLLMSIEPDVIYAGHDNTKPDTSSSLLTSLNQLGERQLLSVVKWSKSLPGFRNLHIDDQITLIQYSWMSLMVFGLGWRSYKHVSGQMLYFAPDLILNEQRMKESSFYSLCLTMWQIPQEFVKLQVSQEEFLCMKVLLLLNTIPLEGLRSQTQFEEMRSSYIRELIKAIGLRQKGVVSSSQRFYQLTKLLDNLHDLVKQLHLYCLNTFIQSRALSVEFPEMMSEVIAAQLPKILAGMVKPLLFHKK
# Summary of the method: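 PR-UAS-bla HEK293T cells with beta-lactamase reporter under UAS control, in 2% charcoal-stripped FBS, treated with compounds plus 1 nM promegestone (R5020, final) for 16 hr at 37C. Read-out: FRET beta-lactamase substrate fluorescence after 2 hr at room temperature.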
# [12] = qHTS assay to identify small molecule antagonists of the progesterone receptor (PR) signaling pathway - cell viability counter screen (AID 1346798); further: series mostly up to about 92 µM; nearly all actives have a fitted effect of over 50% in size
# Summary of the method: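 PR-UAS-bla HEK293T cells, 3,000/well in 2% charcoal-stripped FBS medium, dosed with compounds plus R5020 agonist and incubated 16 h at 37C. Viability then measured in the same wells by CellTiter-Glo luminescence after 30 min at RT.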
# [13] = qHTS assay to identify small molecule agonists of the progesterone receptor (PR) signaling pathway - cell viability counter screen (AID 1346799; calls by dose curve; further: nearly all actives have a fitted effect of over 45% in size)
# Summary of the method: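 Counter screen in the PR-UAS-bla HEK293T wells (2% charcoal-stripped FBS, 16 h compound exposure at 37 C) after the bla read. CellTiter-Glo added, 30 min at room temperature, luminescence read as cell viability.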
# [14] = qHTS assay to identify small molecule antagonists of the TGF-beta/Smad signaling pathway - cell viability counter screen (AID 1346824); further: nearly all actives have a fitted effect of over 50% in size
# Summary of the method: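 Cytotoxicity counter-screen run in the same wells as the beta-lactamase Smad reporter read: CellTiter-Glo luminescence after 30 min at room temperature. HEK 293T SBE-bla cells had 5 hr compound exposure at 37 C with TGF-beta1 (0.25 ng/mL stock).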
# [15] = qHTS assay to identify small molecule agonists of the TGF-beta/Smad signaling pathway - cell viability counter screen (AID 1346829); further: top concentration of the series differs between compounds; nearly all actives have a fitted effect of over 45% in size
# Summary of the method: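 Luminescence from CellTiter-Glo, read after a 30 min room-temperature incubation, gives cell viability of SBE-bla HEK 293T cells treated 5 hr with compounds at 37 C.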
# [16] = qHTS assay to identify small molecule agonists of the TGF-beta/Smad signaling pathway (AID 1346859; active means well fitted activation curve with a large enough effect in the signal ratio in the repeat runs, not every such curve was filed as active; the % refers to the signal ratio; further: series mostly up to about 77 µM)
# Summary of the method: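 SBE-bla HEK293T cells plated overnight, then compound exposure for 5 h at 37 C. Beta-lactamase reporter read with LiveBLAzer B/G FRET substrate after 2 h at room temperature, fluorescence at 405 nm excitation, 460/530 nm emission.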
# [17] = molecular target: Thyrotropin-releasing hormone receptor (Homo sapiens) (UniProt P34981); test: qHTS assay to identify small molecule antagonists of the thyrotropin-releasing hormone receptor (TRHR) signaling pathway (AID 1346877; active means well fitted inhibition curve with a large enough effect in the repeat runs, not every such curve was filed as active; further: series mostly up to about 51 µM)
# Chain of Thyrotropin-releasing hormone receptor (Homo sapiens) (P34981 whole entry, looked up): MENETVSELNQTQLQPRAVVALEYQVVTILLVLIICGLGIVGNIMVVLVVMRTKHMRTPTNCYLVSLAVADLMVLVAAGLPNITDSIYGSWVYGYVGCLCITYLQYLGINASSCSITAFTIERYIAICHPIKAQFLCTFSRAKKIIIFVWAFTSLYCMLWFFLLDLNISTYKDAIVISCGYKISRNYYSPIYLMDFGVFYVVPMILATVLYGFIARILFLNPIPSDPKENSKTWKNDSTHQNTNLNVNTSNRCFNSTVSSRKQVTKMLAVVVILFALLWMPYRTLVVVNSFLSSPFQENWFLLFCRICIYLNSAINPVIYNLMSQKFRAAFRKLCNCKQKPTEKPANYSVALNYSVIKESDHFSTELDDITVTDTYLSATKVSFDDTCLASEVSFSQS
# Summary of the method: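 Kinetic fluorescence (3 min, 1 s resolution) following stimulation with TRH at 1 nM final; HEK293 cells bearing human TRHR; 5 min compound preincubation at RT; concentration-response over 15 points, triplicates.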
# [18] = molecular target: Androgen receptor (Homo sapiens) (UniProt P10275); test: qHTS assay to identify small molecule agonists of the androgen receptor (AR) signaling pathway in the presence of an antagonist (AID 1259381; calls by dose curve; further: nearly all actives have a fitted effect of over 15% in size)
# Chain of Androgen receptor (Homo sapiens) (P10275 whole entry, looked up): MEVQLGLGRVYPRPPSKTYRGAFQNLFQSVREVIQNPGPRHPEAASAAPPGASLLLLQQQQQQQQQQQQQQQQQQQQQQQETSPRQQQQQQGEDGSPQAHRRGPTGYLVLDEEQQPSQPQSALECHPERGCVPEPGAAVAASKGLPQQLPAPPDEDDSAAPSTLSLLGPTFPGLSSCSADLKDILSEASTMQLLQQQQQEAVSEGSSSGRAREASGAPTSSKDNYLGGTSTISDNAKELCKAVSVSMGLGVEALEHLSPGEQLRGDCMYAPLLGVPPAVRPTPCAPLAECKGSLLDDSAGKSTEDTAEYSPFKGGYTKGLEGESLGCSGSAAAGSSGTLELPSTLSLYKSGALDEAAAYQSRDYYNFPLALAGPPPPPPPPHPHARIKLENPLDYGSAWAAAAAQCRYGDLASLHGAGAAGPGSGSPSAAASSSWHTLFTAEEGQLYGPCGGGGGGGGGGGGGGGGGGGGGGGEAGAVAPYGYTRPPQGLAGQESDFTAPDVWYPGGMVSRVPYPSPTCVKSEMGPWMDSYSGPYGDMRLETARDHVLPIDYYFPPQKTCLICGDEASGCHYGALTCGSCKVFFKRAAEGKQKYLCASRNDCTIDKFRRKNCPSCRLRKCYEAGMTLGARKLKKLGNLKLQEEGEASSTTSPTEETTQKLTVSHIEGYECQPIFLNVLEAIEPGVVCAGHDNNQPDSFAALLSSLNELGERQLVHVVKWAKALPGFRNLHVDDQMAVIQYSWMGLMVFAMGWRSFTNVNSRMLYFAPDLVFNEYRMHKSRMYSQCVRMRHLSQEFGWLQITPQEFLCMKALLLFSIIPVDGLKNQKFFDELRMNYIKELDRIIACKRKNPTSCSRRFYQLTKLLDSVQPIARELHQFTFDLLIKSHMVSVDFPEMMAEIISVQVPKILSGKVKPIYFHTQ
# Summary of the method: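 Reporter-gene luminescence from MDA-kb2 cells exposed 16hr at 37C (0% CO2) to 15-point compound titrations with 3.0uM final nilutamide as AR antagonist.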
# [19] = molecular target: Progesterone receptor (Homo sapiens) (UniProt P06401); test: qHTS assay to identify small molecule agonists of the progesterone receptor (PR) signaling pathway (AID 1346784; calls by dose curve; further: nearly all actives have a fitted effect of over 30% in size)
# Summary of the method: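 PR-UAS-bla HEK 293T cells (beta-lactamase reporter under UAS) in 2% charcoal-stripped FBS, dosed with 23 nL compound after 6 hr, incubated 16hr at 37C. LiveBLAzer B/G FRET substrate added, fluorescence read after 2 hours.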
Compound,Potency [1],Potency [2],Potency [3],Potency [4],Potency [5],Potency [6],Potency [7],outcome [8],Potency [9],Potency [10],Potency [11],Potency [12],Potency [13],Potency [14],Potency [15],Potency [16],outcome [17],Potency [18],Potency [19]
CC(O)c1ccccc1 (stereo not given),inactive,inactive,inactive,inactive,inactive,inactive,inactive,inactive,inactive,inactive,inactive,inactive,inactive,inactive,inactive,inactive,inactive,–,–
C=C(C)[C@@H]1CCC2=CCC[C@@H](C)[C@]2(C)C1,inactive,24.3 µM (active),–,inactive,inactive,inactive,inactive,inactive,inactive,inactive,inactive,–,–,inactive,inactive,inactive,inactive,inactive,–
Nc1ncnc2c1ncn2[C@H]1CC[C@@H](CO)O1,inactive,inactive,inactive,–,inactive,inactive,inactive,inactive,inactive,–,inactive,inactive,inactive,inactive,inactive,inactive,inactive,–,inactive
Clc1cc(Cl)nc(Cl)n1,inactive,inactive,inactive,–,inactive,inactive,–,inactive,inactive,–,inactive,inactive,inactive,–,inactive,inactive,inactive,–,–
CCCCCCCCN,inactive,inactive,inactive,inactive,inactive,inactive,–,inactive,inactive,inactive,inactive,inactive,inactive,–,inactive,inactive,inactive,–,inactive
Cc1cc2c(OCC(CNC(C)(C)C)OC(=O)c3ccccc3)cccc2[nH]1 (stereo not given),inactive,8.41 µM (active),inactive,–,inactive,inactive,inactive,inactive,inactive,inactive,inactive,inactive,–,inactive,inactive,inactive,–,–,inactive
C=C(C)C(=O)OCCCCCCCCCCCCC,inactive,inactive,inactive,inactive,inactive,inactive,inactive,inactive,inactive,inactive,inactive,inactive,inactive,inactive,inactive,inactive,inactive,–,inactive
CC(=O)N/N=C/c1ccc([N+](=O)[O-])o1,inactive,26.6 µM (active),inactive,–,inactive,inactive,inactive,inactive,inactive,inactive,inactive,inactive,inactive,inactive,inactive,inactive,inactive,–,inactive
O=C1c2ccccc2C(=O)C1c1nc2ccccc2c(Br)c1O,inactive,inactive,inactive,–,inactive,inactive,–,inactive,inactive,inactive,inactive,inactive,inactive,inactive,inactive,–,–,–,–
COc1ccc(OC(=O)N(CC(=O)O)Cc2ccc(OCCc3nc(-c4ccccc4)oc3C)cc2)cc1,inactive,inactive,23.7 µM (active),inactive,16.8 µM (active),inactive,inactive,inactive,inactive,inactive,inactive,–,inactive,inactive,inactive,–,inactive,–,inactive
CCN(CC)CCNC(=O)COc1ccc(OC)cc1,inactive,inactive,inactive,inactive,inactive,inactive,inactive,–,–,inactive,–,inactive,inactive,–,inactive,inactive,inactive,–,–
O=[N+]([O-])c1cc(C2CCCCC2)c(O)c([N+](=O)[O-])c1,inactive,1.08 µM (active),–,24.3 µM (active),inactive,inactive,inactive,inactive,inactive,15.3 µM (active),24.3 µM (active),–,–,inactive,inactive,–,–,inactive,–
CC1(C)[C@H](C(=O)O)N2C(=O)C[C@H]2S1(=O)=O,inactive,inactive,11.9 µM (active),inactive,inactive,inactive,inactive,–,–,–,–,inactive,inactive,inactive,inactive,inactive,inactive,–,–
